hERG WT inh = qHTS for Inhibitors of KCHN2 3.1: Wildtype qHTS. Voltage-gated inwardly rectifying potassium channel KCNH2 (Homo sapiens), Q12809. U2OS, BacMam KCNH2, thallium flux FluxOr; hits give low values. activity change, % at 1.84 µM. hit rate 0.37% among 340,000. AID 720551, 2013;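 active = maximum activity change below -70%; inconclusive = maximum activity change between -70% and -50%; inactive = maximum activity change above -50%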
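U2OS cells transduced with wild-type KCNH2 virus are loaded with FluxOr dye for 45 min, and thallium flux is measured in kinetic reads before and after stimulation buffer. Rate constants are normalized to DMSO controls.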
KCNH2 3.1 inh = qHTS for Inhibitors of KCHN2 3.1: Mutant qHTS; U2OS KCNH2 3.1, thallium flux FluxOr; hits give low values; activity change, % (tested at about 1.8 µM); hit rate 0.95% among 340,000; AID 720553, 2013;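 active = maximum activity change below -70%; inconclusive = maximum activity change from -70% to -50%; inactive = maximum activity change above -50%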;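 also: thallium influx rate constant from kinetic fluorescence after stimulation buffer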
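Measured as rate of thallium-driven FluxOr signal in transduced U2OS cells carrying the 3.1 channel, read kinetically for 2 min upon stimulation; values are rate constants scaled to DMSO control wells.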
MLL CXXC-DNA inh = qHTS Fluorescence Polarization Assay for Inhibitors of MLL CXXC domain - DNA interaction. MLL-CXXC / FITC-HOXA9 DNA fluorescence polarization. Potency, µM (series often up to 115 µM), usual class: inhibitors. Histone-lysine N-methyltransferase 2A (Homo sapiens), Q03164. hit rate 0.037% among 290,000; active = well fitted inhibition curve with a large enough effect in the polarisation, with a control signal flat, not every such curve was filed as active; inconclusive = small, poorly fitted or top-dose-only effect, or effect the other way, or a change in a side signal; inactive = no such curve, though single readings can be large or run the other way; the % refers to the polarisation
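Purified MLL-CXXC (added from a 7 uM solution) was preincubated 5 min at ambient with pinned compounds in 50 mM Tris-HCl pH 7.5, 50 mM NaCl, 1 mM DTT, 0.05% BSA. Fluorescein-labeled HOX-A9 DNA (50 nM solution) followed, 30 min, then polarization read.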
Menin MLL FP FL = qHTS Assay for Inhibitors Targeting the Menin-MLL Interaction in MLL Related Leukemias: Competition With Fluorescein Labeled MLL-derived Peptide. FP activity change, % at 61.4 µM. Fluorescence polarization, fluorescein-MLL peptide displacement from menin. 290,000 tested, under 10 active; active = well fitted curve in the direction sought with a large enough effect in the polarisation, not every such curve was filed as active; inconclusive = small, poorly fitted or top-dose-only effect, or effect the other way, or a change in a side signal; inactive = no such curve, though single readings can be large or run the other way; the % refers to the polarisation
Menin-MLL TR inh = qHTS Assay for Inhibitors Targeting the Menin-MLL Interaction in MLL Related Leukemias: Competition With Texas Red Labeled MLL-derived Mutant Peptide. O00255. Potency, µM (top dose mostly 61.6 µM), usual class: inhibitors. hit rate 0.23% among 270,000. Menin + Texas Red MLL mutant peptide, fluorescence polarization. AID 1768, 2009; active = well fitted inhibition curve with a large enough effect in the polarisation, with a control signal flat, not every such curve was filed as active; inconclusive = small, poorly fitted or top-dose-only effect, or effect the other way, or a change in a side signal; inactive = no such curve, though single readings can be large or run the other way; the % refers to the polarisation
Target sequence (O00255 whole entry, looked up): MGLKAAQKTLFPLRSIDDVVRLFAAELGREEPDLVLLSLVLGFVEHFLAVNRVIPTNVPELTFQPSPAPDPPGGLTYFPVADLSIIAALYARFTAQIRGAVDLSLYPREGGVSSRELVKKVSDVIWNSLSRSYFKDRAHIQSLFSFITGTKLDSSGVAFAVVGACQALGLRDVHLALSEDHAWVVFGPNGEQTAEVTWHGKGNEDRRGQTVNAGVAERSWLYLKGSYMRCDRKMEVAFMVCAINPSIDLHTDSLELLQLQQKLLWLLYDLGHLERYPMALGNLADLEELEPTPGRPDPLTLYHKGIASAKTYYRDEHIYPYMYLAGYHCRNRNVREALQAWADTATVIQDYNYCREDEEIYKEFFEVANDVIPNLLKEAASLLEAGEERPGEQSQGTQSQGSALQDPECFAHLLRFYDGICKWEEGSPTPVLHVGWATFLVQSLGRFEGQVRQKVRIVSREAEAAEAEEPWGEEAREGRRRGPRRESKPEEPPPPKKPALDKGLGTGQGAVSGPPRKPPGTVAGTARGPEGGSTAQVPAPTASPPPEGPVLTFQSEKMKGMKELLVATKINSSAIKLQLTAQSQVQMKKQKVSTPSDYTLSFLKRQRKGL
Numbers stand for hits; n = inactive; u = inconclusive; x = not tested or not shown; [ ] = remark or other dose. Compounds with a hit are over-represented: about 1.1% of the library has one in this group of screens.

SMILES	hERG WT inh	KCNH2 3.1 inh	MLL CXXC-DNA inh	Menin MLL FP FL	Menin-MLL TR inh
CSc1nc2ccc(NC(=O)CSc3nnc(N)s3)cc2s1	n	-91	n	n	n
O=C(O)c1ccc(Nc2nc3ccc(Cl)cc3[nH]2)cc1	n	n	n	n	n
CC1(C)CC(=O)C=C(c2ccc3c(c2)OCO3)C1	n	n	x	x	x
Cc1cc(=O)oc2cc(OC3C=CC(C#CC(C)(C)C)OC3CO)ccc12 (stereo not drawn)	x	x	x	n[11.7 µM]	n[11.7 µM]
CCCC[C@@H]1C[C@H]1[C@@H](NP(=O)(c1ccccc1)c1ccccc1)c1ccccc1OC	x	x	x	n	n
O=C(Nc1ccncc1)c1cccc(S(=O)(=O)N2CCCC2)c1	n	x	n	n	n
COc1cccc(-c2nn(C)c3sc(C(=O)NCc4ccc5c(c4)OCO5)cc23)c1	n	-92	n	n	n[11.7 µM]
COc1ccc2oc(=O)cc(CN3CCN(Cc4ccccc4)CC3)c2c1	n	n	x	x	x
O=C(NCCN1CCOCC1)C1(C(F)(F)F)CC(CCCO)CCCO1 (stereo not drawn)	x	x	x	n	n
COc1cc(NS(=O)(=O)c2ccc3[nH]c(=O)oc3c2)cc(OC)c1	n	-71	n	n	n
COC(=O)C/C=C\[C@@H](C)[C@@H](CO)NS(=O)(=O)c1ccc(C)cc1	x	x	x	n[11.7 µM]	n[11.7 µM]
Cc1ccc(-c2c(NC(=O)C(C)C)n(C)c3ccccc3c2=O)cc1	n	n	n	n	n
N#Cc1ccccc1OCC(=O)OCC(=O)c1c[nH]c2ccccc12	n	n	x	x	x
CC(=O)N1CCN(c2ccc(NCc3ccc(C)s3)cc2)CC1	n	n	n	n	n[11.7 µM]
Cc1cccc(C)c1NC(=O)C1CCN(S(C)(=O)=O)CC1	n	n	n	n	n
O=C(CSc1ncccc1C(=O)O)NC1CCCCCCC1	n	-79	n	n	x
O=C(NCC1CCCO1)C(=O)N/N=C/c1ccc(O)c(Cl)c1 (stereo not drawn)	-225.2	n	n	n	x
COc1ccccc1N(C)S(=O)(=O)c1ccc(C(=O)NCC(c2ccco2)N2CCCCC2)cc1 (stereo not drawn)	n	-94	x	x	x
COc1ccc(C(=O)OCc2c(-c3ccccc3)ncc3ccccc23)cc1	n	-70.0	x	x	x
COc1ccc(N2CCN(C(=O)C3CCN(C(=O)c4cccc(Cl)c4)CC3)CC2)cc1	n	n	n	n	n
C#CCn1c(=O)c2c(nc(/C=C/c3cccc(OC)c3)n2C)n(CCCO)c1=O	x	x	x	n	n
COc1ccc(-c2ccc(SCC(=O)NC3CCCCC3)nn2)cc1OC	n	n	n	n	n
CC(NC(=O)[C@H](C)NC(=O)N1CCn2c1nc1ccccc12)c1ccccc1 (stereo partly drawn)	n	n	n	n	n
CCCCCCCCCCCCCCCCC(C(=O)O)C(O)(CC(=O)O)C(=O)O (stereo not drawn)	x	x	n	n	n
N/C(=N\c1nc2c(c(=O)[nH]1)CCC2)Nc1cccc(Cl)c1	n	n	n	n	n
SMILES	hERG WT inh	KCNH2 3.1 inh	MLL CXXC-DNA inh	Menin MLL FP FL	Menin-MLL TR inh
COc1ccc(/C=C2\SC(=O)N=C2N)cc1	-214.0	n	n	n	n
CCC(=O)N(CCC(Cc1ccccc1)c1ccco1)Cc1ccco1 (stereo not drawn)	n	n	n	n	u
N#Cc1ccc(-c2csc(NC(=O)c3ccc(S(=O)(=O)N4CCc5ccccc5C4)cc3)n2)cc1	n	n	n	n	11µM
CC(C)C(NC(=O)c1ccc(Cl)c([N+](=O)[O-])c1)C(=O)NCc1ccccn1 (stereo not drawn)	n	n	x	x	x
COc1ccc(C(=O)Oc2cc3c4c(c2)C(C)=CC(C)(C)N4C(=O)C3=O)cc1OC	n	-71.7	n	n	n
Fc1ccc(C(CCNCc2ccccn2)c2ccc(Cl)cc2)cc1 (stereo not drawn)	-89	-91	n	n	u
COC(=O)[C@]1(Cc2ccccc2)N[C@H](CN(C)C(=O)c2ccc(F)cc2)[C@@H]2C(=O)N(C)C(=O)[C@@H]21	n	n	x	x	x
CC(=O)OCCCN1C(=O)c2cccc3cc(Br)cc(c23)C1=O	x	x	n	n	n
O=C(Nc1ccccc1Br)c1cccc2ccccc12	n	n	x	x	x
CN(C)CC/C=C1\c2ccccc2COc2ccc(CC(=O)O)cc21	x	x	n	n	n
COc1ccc(NC(=O)CN(C)CC(=O)N(C)C2(C#N)CCC(C)CC2)cc1 (stereo not drawn)	n	n	x	x	x
CN1c2ccccc2C(O)=C(C(=S)Nc2ccc(F)c(Cl)c2)S1(=O)=O	-255	n	n	n	u
O=C(O)Cn1c(CC(=O)N2CCCC2)nc2ccccc21	n	-169	n	n	n
O=C(C1CCCN(c2ncnc3c2nc2n3CCCCC2)C1)N1CCN(c2cccc(Cl)c2)CC1 (stereo not drawn)	n	-139.2	n	n	n
COc1ccc(NC(=O)c2sc3ncnc(N4CCN(c5ccccn5)CC4)c3c2C)cc1Cl	-118.2	-114.0	n	x	x
CCOC(=O)c1c(S(=O)(=O)N(C)C2CCCCC2)c(C)n(C)c1C	n	n	n	n	n
CCC(=O)N(C)C[C@H]1Oc2ncc(C#Cc3ccncc3)cc2C(=O)N([C@@H](C)CO)C[C@@H]1C	n	n	x	x	x
COc1ccc(N2CCN(CCCNC(=O)CCC(=O)N3CCOc4ccc(Cl)cc43)CC2)cc1	n	-80.0	n	x	x
COc1cc2c(c(OC)c1OC)-c1c(cc(OC)c(OC)c1OC)C[C@H](C)[C@H](C)C2	-74.0	-174.1	n	n	x
O=C(CCCNC(=O)/C(=C/c1ccc(Br)cc1)NC(=O)c1ccccc1)OCc1ccccc1	n	-113	n	n	n
CC1(C)Oc2ccc(NC(=O)C3COc4ccccc4O3)cc2O1 (stereo not drawn)	-144.7	-172.2	n	n	n
COc1ccccc1CN(C)C[C@@H]1OCc2cnnn2CCCC(=O)N([C@@H](C)CO)C[C@H]1C	n	n	x	x	x
CCC1OC2(C)OC(=N)C1(C#N)C(C#N)(C#N)C2c1ccccc1 (stereo not drawn)	n	n	n	n	n
COc1cccc(CNC(=O)CN(C)S(=O)(=O)c2cccc3cccnc23)c1	n	n	n	n	x
CCN(C[C@H]1N[C@@](CC)(C(=O)OC)[C@H]2C(=O)N(Cc3ccccc3)C(=O)[C@@H]12)S(=O)(=O)c1ccc(OC(F)(F)F)cc1	-277	n	x	x	x
CC(C)N(C(=O)Cn1c(SCC(=O)NCc2ccc3c(c2)OCO3)nc2ccccc21)C(C)C	-122	n	n	n	n
COc1ccc(Nc2nc(N)nc(CN3CCC(Cc4ccccc4)CC3)n2)cc1	n	-116	n	n	n
O=C(COC(=O)c1ccccc1C(=O)c1ccc(Cl)cc1)NCCc1ccccc1	n	-72	n	n	n
COc1ccc(CNCc2ccncc2)c(OC)c1	n	n	n	n	n

From PubChem BioAssay
